Data as given in the supplement of paper PMC6555819.

What was measured:
Test in all cases: PBM binding z-score (relative to random genomic background probes); higher = stronger binding; sequences stand for … in GC…GCGATTGACAGCGTAGAATGAAGG
[1] = tested on: FXR:RXRa (NR concentration 270 nM, RXRa partner concentration 90 nM)
How it was run: (§1)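 The probes on custom Agilent 4×180K protein-binding microarrays were double-stranded, with 34-nt variable regions bearing direct-repeat seeds, single-nucleotide variants, half-site ablations and random human genomic background sequences. Incubation lasted 1 h with ligand-free nuclear receptor dimers in PBS pH 7.4, 2% milk, 0.02% Triton X-100, 1 mM DTT, 0.2 mg/mL BSA and 0.4 mg/ml salmon testes DNA. Antibodies against each partner (one per run) detected bound dimers, and fluorescence scans were regression-normalized. Binding z-scores take the random background probes as reference.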

[2] = tested on: LXRa:RXRa (NR concentration 270 nM, RXRa partner concentration 90 nM)
How it was run: as §1

[3] = tested on: LXRa homodimer (NR concentration 270 nM)
How it was run: as §1

[4] = tested on: LXRb:RXRa (NR concentration 270 nM, RXRa partner concentration 90 nM)
How it was run: as §1

[5] = tested on: LXRb homodimer (NR concentration 270 nM)
How it was run: as §1

[6] = tested on: PPARa:RXRa (NR concentration 270 nM, RXRa partner concentration 90 nM)
How it was run: as §1

[7] = tested on: PPARg:RXRa (NR concentration 180 nM, RXRa partner concentration 90 nM)
How it was run: as §1

[8] = tested on: PPARg:RXRa 270nM:90nM, anti-RXR (NR concentration 270 nM, RXRa partner concentration 90 nM)
How it was run: as §1

[9] = tested on: PPARg:RXRa 30nM:10nM, anti-RXR (NR concentration 30 nM, RXRa partner concentration 10 nM)
How it was run: as §1

[10] = tested on: PPARg:RXRa 90nM:30nM, anti-RXR (NR concentration 90 nM, RXRa partner concentration 30 nM)
How it was run: as §1

Row | Sequence | PBM binding z-score [1] | PBM binding z-score [2] | PBM binding z-score [3] | PBM binding z-score [4] | PBM binding z-score [5] | PBM binding z-score [6] | PBM binding z-score [7] | PBM binding z-score [8] | PBM binding z-score [9] | PBM binding z-score [10]
1 | TCTGCTAGGTCAACCATGGTCAGCTAATCTGCTA | 4.32 | 3.21 | -0.0391 | 2.21 | 0.102 | 3.52 | 2.98 | 3.44 | 2.15 | 2.95
2 | AATACAGTGTCATCGTAGGCCAGAGTACGCACAG | 0.397 | 1.79 | -0.224 | 0.401 | -0.022 | 0.815 | 1.05 | 0.517 | 0.42 | 0.495
3 | ATCTCAAGGTAACAAGTTCAGTGAAAGAGAGGAC | 1.2 | 1.29 | 0.665 | 0.971 | 0.9 | 1.4 | 0.619 | 1.08 | 0.731 | 1.03
4 | CGTCCAAGGTGAAAGGTCAGTGAAGAGATGACGG | 4.63 | 4.11 | 0.846 | 3.61 | -0.321 | 6.01 | 9.57 | 8.09 | 7.25 | 8.46
5 | AGAATGAGGTTATCAAAGATCAGGGAAACGCTTG | 1.6 | 5.08 | -0.032 | 2.44 | -0.277 | 3.13 | 1.78 | 1.69 | 0.863 | 1.53
6 | CGAAAGAGGGCATGAGTTGATAGCAAATGCCGAT | 0.277 | 0.423 | -0.431 | 0.0383 | -0.529 | 1.7 | 1.14 | 1.19 | 0.0878 | 0.644
7 | ATCTCTACGTAAAGTTCAGTGAAAGATCGATAGA | 0.641 | 1.57 | 1.36 | 1.02 | 1.16 | 1.36 | 1.04 | 2.47 | 1.02 | 1.96
8 | TCTCGGAGGACACGAAAGGTCAGACCTCGACATC | 3.09 | 3.69 | 3.12 | 3.51 | -0.0358 | 3.57 | 1.38 | 2.68 | 2.63 | 2.67
9 | TAGCCTAGGTCAGACCGGGCCAGTATACGCTATA | 2.15 | 1.09 | -0.437 | 0.609 | -0.719 | 1.61 | 0.828 | 0.617 | -0.277 | 0.23
10 | CCAGACAGGTGAGAAGCTAACTCAGCCTCGATTA | -0.201 | -0.31 | -0.163 | -0.228 | -0.869 | 0.155 | 0.347 | 0.159 | -0.632 | -0.0205
11 | ACTATTAGATGACTTAGGGCAACCGATACGACGC | 0.344 | 0.353 | 0.702 | 0.165 | 1.14 | 0.0577 | 1.25 | 0.22 | 0.441 | 0.295
12 | CCGAGTAGGTTACGGGGCATTCAGGCAACGGTGA | 0.382 | 0.612 | -0.693 | 0.593 | -0.641 | 2.14 | 2.87 | 3.66 | 1.1 | 2.95
13 | TCTCGTAGATCAACAGGAGGTTAAGAAAGATCGA | 0.345 | 1.09 | -0.171 | 1 | -0.667 | 1.13 | -0.29 | 1.7 | 2.94 | 2.36
14 | TCTAGTTGGTCACGGAGGTCTCACACGACGGGTA | 0.555 | 0.613 | 0.0269 | 0.437 | -0.332 | 1.16 | 0.78 | 1.99 | 2.94 | 2.55
15 | ATCTTTAGGTAAAGATAGTTCAGTGAATGCAAAT | 0.178 | 4.41 | 0.491 | 0.995 | 0.495 | 0.508 | 0.63 | 0.465 | 0.338 | 0.506
16 | ACGAGCAGGCCAAGGGTCACTCAAGATTAGTCCG | 2.54 | 2.98 | 0.215 | 2.7 | -0.627 | 4.15 | 5.95 | 6.33 | 3.74 | 5.66
17 | TCTGATAGGTCAACGATGGTCAGCTAATCTGCTA | 5.29 | 4.83 | 0.975 | 3.31 | 0.737 | 4.76 | 3.47 | 4.48 | 3.79 | 4.21
18 | CCTAGTTGGTCAAGGGCACACACGCTATAGGTAC | 0.355 | 0.541 | 0.134 | 0.385 | -0.148 | 0.682 | 1.51 | 1.57 | 0.541 | 1.26
19 | GCTGCTAGGACAGGTTGGTCAGCTAACGGGTACG | -0.662 | -0.909 | -0.343 | -0.926 | -0.654 | -0.661 | 0.0442 | -0.697 | -1.16 | -0.722
20 | TTTAGCAGGCCAGAGGGTCACTCAAGAGGTACGG | 0.67 | 0.761 | -0.56 | 1.09 | -0.78 | 2.32 | 2.08 | 2.99 | 1.1 | 2.42
21 | GAATATAGGTAATACAAGGTGAAAGTCCGATTGT | 1.61 | 2.61 | 0.76 | 1.01 | 0.0272 | 2.77 | 3.39 | 3 | 0.987 | 2
22 | TGAATGAGGTTATAAGATCAGGGGACGTTGCAAA | 1.42 | 1.51 | -0.106 | 1.61 | 0.309 | 2.73 | 1.65 | 1.96 | 0.887 | 1.28
23 | ATACCAAGGTGATCGTGAGATCGTTGATACTAAC | 0.2 | 0.163 | 0.16 | 0.121 | -0.2 | 0.129 | 0.447 | 0.161 | -0.226 | -0.234
24 | AGTCAAAGTTCACAAGGTAACGTAAGATTCAGCT | 6.12 | 5.7 | 3.55 | 3.65 | 1.1 | 4.75 | 6.96 | 6.42 | 3.67 | 5.78
